# Laboratory results: PubChem BioAssay (NCI)
# The panel holds about 83,000 compounds, 20% with a hit somewhere; the sample as a whole holds those more often.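 Cells were grown in 96-well plates and exposed to the test compound at a single concentration for 48 hours; results are reported as percent growth, with values below 10 considered active.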 Calls of active or inactive are those of the source.
# System: BT-549 breast
# Experiment: NCI-60 one-dose screen, 48 h (100 = growth as untreated, 0 = no growth, -100 = all killed)
# Settings: 10 µM unless noted
row,SMILES,growth
1,O=C(Nc1ccccc1)c1sc(-c2cccc(C(F)(F)F)c2)cc1O,70.8% (inactive)
2,COc1ccc(/C(C)=N/NS(=O)(=O)c2ccc(C)cc2)cc1OC,100% (inactive)
3,O=C(CC12CC3CC(CC(C3)C1)C2)NCCOCCOCCOCCNC(=O)c1cc2c(o1)C(=O)c1ccccc1C2=O,-90.6% (active)

# System: MDA-MB-435 melanoma
# Experiment: as above
# Settings: 10 µM unless noted
row,SMILES,growth
1,O=C(O)C1C[C@](O)(c2ccc(F)cc2)[C@@H](c2ccc(F)cc2)O1 (some centres not stated),99.1% (inactive)
2,N=C(N)c1ccc(-c2ccc(-c3ccc(Cl)cc3Cl)o2)cc1,-63.6% (active)
3,C[N+](C)(C)CCOC(OCC[N+](C)(C)C)(c1ccccc1)c1ccccc1,121% (inactive)
4,NC(N)=N/N=C/CO,106% (inactive)
5,CCCCNC(=O)NS(=O)(=O)c1ccc(N2N=C(c3ccc(C)cc3C)CC2c2ccc(N(C)C)cc2)cc1 (configuration not stated),9.98% (active)
6,N[C@H]1CCC[C@@H]1NCCCCN1C(=O)c2cccc3cccc(c23)C1=O,89.5% (inactive)
7,O=C1Nc2ccccc2/C1=N/N=C/c1c[nH]c2ccccc12,73.8% (inactive)
8,C[C@@H]1CC[C@@H]2[C@@H]1[C@H](OC(=O)/C=C/c1ccccc1)[C@]1(C3CCCCC3)C[C@@H](NC(=O)CO)[C@@]2(C)O1,94.3% (inactive)
9,CCCN1CCN(c2ccc3nc(-c4ccc5nc(-c6ccc(OCC)c(OCC)c6)[nH]c5c4)[nH]c3c2)CC1,-88.2% (active)
10,CCc1cc(Cc2cc(CC)cc(C(C)(C)C)c2O)c(O)c(C(C)(C)C)c1,18.4% (inactive)
11,CNC(=O)c1c(NC(=O)c2ccc(C(C)(C)C)cc2)sc2c1CCC(=O)C2,-9.83% (active)
12,CC(C)(C)c1ccc(C(=O)Nc2sc3c(c2C(N)=O)CCC(=O)C3)cc1,-45.2% (active)
13,COc1ccc(-n2nnc(C(=O)NCCc3c[nH]c4ccc(F)cc34)c2C)cc1,101% (inactive)
14,C=CCN1C(=O)[C@]2(SC1=S)[C@H](c1cccc(Cl)c1)CN(C)[C@]21C(=O)NC2C=CC(Cl)=C[C@H]21 (some centres not stated),55.1% (inactive)
15,C=C1C(=O)O[C@H]2[C@H]1CC/C(COC(=O)/C=C\C(=O)NCc1ccc(Cn3c(=O)sn(CCCC)c3=O)cc1)=C\CC[C@@]1(C)O[C@@H]21,-73.9% (active)
16,CN1C[C@@H](c2ccc(Cl)cc2)[C@]2(NC(=S)N(c3ccc(F)c(Cl)c3)C2=O)[C@@]12C(=O)NC1C=CC(Cl)=C[C@H]12 (some centres not stated),56.8% (inactive)
17,c1ccc2[nH]c(SSc3nc4ncncc4[nH]3)nc2c1,19.7% (inactive)
18,CCCCCOC(=O)c1cccc(NC(=O)CN(CC)CC)c1,101% (inactive)
19,CN(CCCCCCCCNc1ccnc2ccccc12)Cc1ccc(-c2ccc(-c3ccc(C#N)cc3)s2)cc1,-91.6% (active)
20,CN(C)c1ccc2cc(-c3ccc(Cl)c(Cl)c3)c(N)nc2c1,22.4% (inactive)

row,SMILES,growth
1,CCN(CC)CC(=O)Nc1cccc(C(=O)OC(C)C)c1,102% (inactive)
2,CN(C)S(=O)(=O)n1cnc([C@@H]2[C@@H]3C(=O)OC[C@@H]3C[C@]23N=CN(Cc2ccccc2)C3=O)c1,108% (inactive)
3,O=C(Oc1ccc([N+](=O)[O-])cc1)c1ccc(CBr)cc1,98.8% (inactive)
4,CCN(CC)CCOc1ccc(/C(=C(\C)c2ccc(F)c(OC)c2)c2ccc(Cl)cc2)cc1,15% (inactive)
5,CCOC(=O)c1nnn(C(Cc2ccccc2Cl)C(=O)OCC)c1C (configuration not stated),105% (inactive)
6,COc1ccc2c(c1)/C(=C\c1sc(=S)[nH]c1O)C(C(=O)O)=N2,100% (inactive)
7,Cc1cc(Cc2cc(C)cc(C(C)(C)C)c2O)c(O)c(C(C)(C)C)c1,52.2% (inactive)
8,N#Cc1c(N)nc2c(nnn2-c2cccc(Br)c2)c1N,108% (inactive)
9,O=C(NCc1cn(Cc2cccc(Oc3ccccc3)c2)nn1)c1cccnc1NCc1ccc(Cl)cc1,-2.51% (active)
10,Nc1ccc(-c2cc3c(Nc4ccc(OCc5cccc(F)c5)c(Cl)c4)ncnc3s2)cc1,43.8% (inactive)
11,COc1cccc(-c2nc3sccn3c2-c2ccnc(NCCNS(=O)(=O)c3c(Cl)cccc3Cl)c2)c1,50.4% (inactive)
12,CC(=O)OCCc1ccccc1,104% (inactive)
13,NS(=O)(=O)Oc1ccc(-c2sc3cc(O)ccc3c2C(=O)c2ccc(OCCN3CCCCC3)cc2)cc1,-28% (active)
14,NC(=O)c1c(NC(=O)c2ccc(C(F)(F)F)cc2Cl)sc2c1CCC(=O)C2,-42% (active)
15,Cc1c(C)c2c(c(C)c1NC(=O)/C=C\C(=O)O)CCC(C)(CCCC(C)CCCC(C)CCCC(C)C)O2 (configuration not stated),50.9% (inactive)
16,Cl.Fc1c[c-]c(-c2ccccn2)c(F)c1.[Pt].c1ccc([PH+](C[PH+](c2ccccc2)c2ccccc2)c2ccccc2)cc1,-83.3% (active)
17,O=C(Nc1ccccc1)c1sc(-c2cccc(C(F)(F)F)c2)cc1O,77.9% (inactive)
18,COc1ccc(/C(C)=N/NS(=O)(=O)c2ccc(C)cc2)cc1OC,103% (inactive)
19,O=C(CC12CC3CC(CC(C3)C1)C2)NCCOCCOCCOCCNC(=O)c1cc2c(o1)C(=O)c1ccccc1C2=O,-96.8% (active)
